High-throughput results: PubChem BioAssay, several laboratories
PostGolgi ctrl – yeast control strain growth, post-Golgi counter-screen; hit rate 5% among 98,000; inhibition, % at 10 µM; efflux-deficient yeast background strain, growth absorbance A615, 16 h; AID 738
PostGolgi yeast – growth inhibition of a yeast mutant, post-Golgi transport screen; inhibition, % at 10 µM; hit rate 0.9% among 98,000; post-Golgi transport phenotypic cell assay;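 further: yeast cells grown in 1536-well plates; yeast grown about 18 h at 30C before absorbance read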
GALR2 ag – GALR2 (human) receptor agonism. O43603. GALR2-expressing cells, agonist activation read-out. activation, % (concentration not given with the values). hit rate 0.48% among 140,000. AID 803; in the data active means activation above about 5%, passing the limit was not always enough;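 further: 0% = vehicle buffer wells and 100% = reference agonist at full effect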
Target sequence (O43603 whole entry, looked up): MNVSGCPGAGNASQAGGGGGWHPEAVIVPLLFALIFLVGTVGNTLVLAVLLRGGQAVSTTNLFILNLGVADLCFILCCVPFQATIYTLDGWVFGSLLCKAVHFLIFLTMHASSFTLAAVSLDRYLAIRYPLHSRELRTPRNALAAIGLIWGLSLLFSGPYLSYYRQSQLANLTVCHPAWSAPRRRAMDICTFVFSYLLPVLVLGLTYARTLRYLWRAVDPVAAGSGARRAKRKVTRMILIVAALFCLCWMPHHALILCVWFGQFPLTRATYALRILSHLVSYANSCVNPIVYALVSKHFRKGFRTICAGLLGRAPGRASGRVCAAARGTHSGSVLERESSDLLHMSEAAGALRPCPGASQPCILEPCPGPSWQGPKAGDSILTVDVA
GALR2 blocker – antagonists of human galanin receptor 2 (GALR2) | O43603 | GALR2-expressing cells, antagonist mode | inhibition, % at 4 µM | hit rate 0.39% among 140,000; in the data active means inhibition above about 27%;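 further: cells stimulated with galanin 1-16 at roughly its EC80; 0% = agonist challenge control and 100% = basal control without agonist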
S1P2 agonist – agonists of human S1P2 receptor. S1P2-expressing cell line, agonist reporter read-out. hit rate 0.46% among 97,000. O95136. activation, % at 4.5 µM; in the data active means activation above about 16%;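 further: 0% = vehicle low control and 100% = maximal reference agonist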
S1P2 blocker – antagonists of human S1P2 receptor; AID 736; inhibition, % at 5 µM; O95136; hit rate 0.21% among 97,000; cell-based S1P2 antagonist assay, inhibition at 5 uM; in the data active means inhibition above about 45%;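 further: CRE beta-lactamase reporter cells expressing human S1P2 stimulated with S1P; 0% = agonist at EC80 alone and 100% = agonist plus reference antagonist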
GALR2 ag confirm – GALR2 (human) agonism confirmed. AID 864. shares compounds with GALR2 ag. hit rate 10% among 460. activation, % at 5.6 µM. GALR2-expressing cells, agonist activation; in the data active means activation above about 8.4%;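 further: 0% = buffer-only vehicle wells and 100% = full reference agonist response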
BLA activ ctr – activates beta-lactamase reporter in GALR2 agonist counterscreen | hit rate 10% among 460 | shares compounds with GALR2 ag | activation, % at 5.6 µM | CHO NFAT-bla reporter, beta-lactamase FRET activation;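 active means activation above the screen-wide mean activation plus 3 SD, cut at about 8% in these data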;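 further: 0% = DMSO with PBS wells and 100% = thapsigargin positive control wells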
* marks the source's active call; other numbers are inactive results. The full list was thinned out, with hits kept by preference. Unless noted, no stated cut-off is given here; in the data, active means inhibition above about 30%; inactive means the rest.

For Cc1cc2c(C)cc(=O)oc2c2c1NCCC2 the results were PostGolgi ctrl 10, PostGolgi yeast -5, GALR2 ag 13*, GALR2 blocker -8, S1P2 agonist 15, S1P2 blocker -23, GALR2 ag confirm 1 and BLA activ ctr 4.
Screening CC(C)(C)OC(=O)[C@H]1[C@H](c2ccc([N+](=O)[O-])cc2)C2(C(=O)c3ccccc3C2=O)C2c3ccccc3C=NN21 (some centres not stated) returned GALR2 ag -2 and GALR2 blocker -9.
Cc1ccccc1/C(N)=N/O was read as GALR2 ag -3 and GALR2 blocker -6.
Screening COCCN1C=C(C(=O)OC)C(c2cc(Br)c(OC)c(OC)c2)C(C(=O)OC)=C1 returned PostGolgi ctrl 20, PostGolgi yeast 4, GALR2 ag 10, GALR2 blocker 6, S1P2 agonist 10, S1P2 blocker -23, GALR2 ag confirm 1 and BLA activ ctr 4.
`CCOCCCNC(=O)C1CC(=O)N(C2CCCC2)C1` (configuration not stated) gave PostGolgi ctrl 5, PostGolgi yeast -6, GALR2 ag 28*, GALR2 blocker -13, S1P2 agonist -1, S1P2 blocker -11, GALR2 ag confirm -1 and BLA activ ctr -3.
`CC1(C)C=C(c2ccc(C=O)s2)CC(C)(C)N1C=O` gave GALR2 ag 14*, GALR2 blocker 3, GALR2 ag confirm -1 and BLA activ ctr 0.
For CC(=O)O/N=C/c1c(N2CCOCC2)n(C)c2ccccc12 the results were PostGolgi ctrl 10, PostGolgi yeast 26, GALR2 ag -2, GALR2 blocker 9, S1P2 agonist -3 and S1P2 blocker 11.
For CCSc1ncc(C#N)c(N)n1 the results were PostGolgi ctrl 6, PostGolgi yeast 14, GALR2 ag 10, GALR2 blocker -19, S1P2 agonist 0, S1P2 blocker -4, GALR2 ag confirm -1 and BLA activ ctr -3.
Screening CCOC(=O)/C(=C/c1ccc(N2CCC(c3ccccc3)=N2)cc1)C(C)=O returned GALR2 ag 14*, GALR2 blocker 9, GALR2 ag confirm 4 and BLA activ ctr 11*.
Screening COC(=O)C1=C(C)Nc2sc(C(N)=O)c(N)c2C1c1ccncc1 (configuration not stated) returned GALR2 ag 0 and GALR2 blocker -1.
Screening COc1ccccc1/C=C/C(=O)OCCN1CCOCC1 returned GALR2 ag -1 and GALR2 blocker 12.
For Cc1nn2cc(-c3ccc(Cl)cc3)nc2s1 the results were PostGolgi ctrl 2, PostGolgi yeast 11, GALR2 ag 10, GALR2 blocker 6, S1P2 agonist -5, S1P2 blocker 26, GALR2 ag confirm 0 and BLA activ ctr -2.
For CCOc1ccc(Br)cc1C(=O)Nc1ccc(C(=O)NCC(C)C)cc1 the results were GALR2 ag 14*, GALR2 blocker -1, GALR2 ag confirm 13* and BLA activ ctr 5.
`COc1ccccc1Oc1cc(-n2nc(C)cc2C)ncn1` gave GALR2 ag -1 and GALR2 blocker -5.
CCCOC(=O)c1ccc(NC(=O)C(CC)CC)cc1 was read as GALR2 ag -1 and GALR2 blocker 9.
`O=C(COC(=O)COc1ccc(Br)cc1)Nc1cccnc1Cl` gave GALR2 ag 34*, GALR2 blocker -16, GALR2 ag confirm -1 and BLA activ ctr -1.
For Nc1c(C(=O)c2ccccc2)sc2snc(SCC(=O)c3ccccc3)c12 the results were PostGolgi ctrl 9, PostGolgi yeast 0, GALR2 ag 79*, GALR2 blocker 0, S1P2 agonist -8, S1P2 blocker 15, GALR2 ag confirm -2 and BLA activ ctr -3.
Screening Cc1oc2c(C)c3oc(=O)c4c(c3cc2c1C)CCC4 returned PostGolgi ctrl 7, PostGolgi yeast 0, GALR2 ag 9, GALR2 blocker -7, S1P2 agonist -6, S1P2 blocker -16, GALR2 ag confirm -1 and BLA activ ctr -2.
`Clc1ccc(Cn2ncc3c(N4CCCC4)ncnc32)cc1` gave PostGolgi ctrl 12, PostGolgi yeast -9, GALR2 ag -1, GALR2 blocker -2, S1P2 agonist 0 and S1P2 blocker -26.
`CC(=O)N1N=C(c2ccc(C)cc2)OC1c1ccc(C)cc1` (configuration not stated) gave PostGolgi ctrl 34*, PostGolgi yeast -3, GALR2 ag 77*, GALR2 blocker -8, S1P2 agonist -3, S1P2 blocker -6, GALR2 ag confirm -1 and BLA activ ctr 0.
`O=c1[nH]c(/C=C/c2ccccc2OC(F)F)nc2c1cnn2-c1ccccc1` gave GALR2 ag 15*, GALR2 blocker -11, GALR2 ag confirm 8.8* and BLA activ ctr 4.
Screening O=S(=O)([O-])CCC[n+]1c(SCCCS(=O)(=O)O)sc2ccc(Cl)cc21 returned GALR2 ag -1 and GALR2 blocker 14.
Screening COC(=O)C1=C(C)Nc2ncnn2C1c1ccc(OCc2ccccc2)cc1 (configuration not stated) returned PostGolgi ctrl -4, PostGolgi yeast 0, GALR2 ag 104*, GALR2 blocker 0, GALR2 ag confirm 0 and BLA activ ctr -1.
Screening N#C/C(=C\c1cn(CCOc2ccccc2F)c2ccccc12)C(=O)NCc1cccs1 returned GALR2 ag 9.2*, GALR2 blocker 3, GALR2 ag confirm 2 and BLA activ ctr 1.
For Cc1nc(Oc2ccc(S(=O)(=O)N3CCOCC3)cc2Cl)c2c3c(sc2n1)CCCC3 the results were GALR2 ag 1 and GALR2 blocker -20.
Screening C/C(=N\Nc1nc(-c2cc(C)ccc2C)cs1)c1cc2c(ccc3ccccc32)oc1=O returned GALR2 ag 1 and GALR2 blocker 1.
C=CCn1c(SCC(=O)Nc2ncc(Cc3ccc(Br)cc3)s2)nnc1-c1ccncc1 was read as PostGolgi ctrl 10, PostGolgi yeast -5, GALR2 ag -2, GALR2 blocker -1, S1P2 agonist -3 and S1P2 blocker -28.
CS(=O)(=O)NCCCNc1ccc(Cl)cc1[N+](=O)[O-] was read as PostGolgi ctrl -7, PostGolgi yeast -1, GALR2 ag 58*, GALR2 blocker -2, S1P2 agonist -4, S1P2 blocker 1, GALR2 ag confirm -1 and BLA activ ctr -1.
